Whole data set: some 35,000 sequences, median “fluorescence intensity (a.u.)” near 10,000, cut for the highest 2% near 52,000. What follows is part of a selection rich in the highest values, with near analogues and random picks from the rest.

The target in the assay is T1, OsWOX13 (Oryza sativa, UniProt Q5QMM3 1-267).
T1 sequence: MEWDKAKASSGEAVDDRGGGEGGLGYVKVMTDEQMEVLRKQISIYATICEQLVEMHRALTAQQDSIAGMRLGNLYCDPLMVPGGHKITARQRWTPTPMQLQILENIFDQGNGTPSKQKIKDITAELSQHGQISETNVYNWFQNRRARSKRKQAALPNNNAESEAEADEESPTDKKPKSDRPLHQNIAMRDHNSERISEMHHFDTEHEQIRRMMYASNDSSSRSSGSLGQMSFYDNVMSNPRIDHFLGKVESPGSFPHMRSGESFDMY
The assay is described as follows: protein-binding microarray (RPBM); PBS, 2% BSA, 51.3 ng/ul salmon testes DNA, 50 uM zinc acetate, 200 nM TF, 25 C, 1 h; high values mean tight binding. The conditions noted are these: protein: recombinant; tags: N-terminal polyhistidine and DsRed monomer fusion (pET32a); label: CyDye5-dUTP incorporated in the synthesized complementary strand; 3' TTTTT single-stranded linker to array surface; dsDNA, one strand shown. In short, it runs like this: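 Transcription factors, each fused N-terminally to a polyhistidine tag and DsRed, were expressed in E. coli BL21-CodonPlus and purified on Ni–NTA. A custom Agilent array was made double-stranded by primer extension with Cy5-dUTP and blocked with 2% BSA. It was incubated with 200 nM protein in PBS, 2% BSA, salmon testes DNA and 50 µM zinc acetate at 25 °C for 1 h, then washed. The binding signal is per-feature fluorescence intensity (arbitrary units) read on an Axon 4000B scanner.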
“CTAAACACGTCCTATCATGTCACGTAGATAATATGACACGCGGAGTCACCTAGTGCAG”: the binding signal is 4110 fluorescence intensity (a.u.). Under “AATTAACGGAGGAAACTCCAATCAGATACGCAGACGGACACGGAGTCACCTAGTGCAG” stands 8430 fluorescence intensity (a.u.); under “TCTGATTTAACTGCATTGCATTTGTGTCATTGACATGTGGCGGAGTCACCTAGTGCAG”, 42600 fluorescence intensity (a.u.). As for “GTCCAGGCTTAATTCAATCATTATATGTACATATCTTTGTCGGAGTCACCTAGTGCAG”, the figure is 6860 fluorescence intensity (a.u.). On to “ACACACAGCGGCAAAATTGACACATTACACATCAGGAATCCGGAGTCACCTAGTGCAG”, for which the binding signal is 5060 fluorescence intensity (a.u.). Regarding “CCTGATTCTGATTGGCGCCAACGTACGTACTGTACATGCGCGGAGTCACCTAGTGCAG”, the binding signal is 56900 fluorescence intensity (a.u.). Under “CAAATTGGTGGGTGATTGCTAATTTATAACTGTTCGTATTCGGAGTCACCTAGTGCAG” stands 64100 fluorescence intensity (a.u.); under “GTTAGATTAGATTGGTACCTCATGTTACCTCGTACCTCATCGGAGTCACCTAGTGCAG”, 55700 fluorescence intensity (a.u.).

As for “GGCTGACGTCTAAATAAATTTTGAGTAAATTACATTAGCGCGGAGTCACCTAGTGCAG”, the binding signal is 15600 fluorescence intensity (a.u.).

Take “GTTAAACTAATTTGAATTTGTTAGTACAGTTTGCATTTCACGGAGTCACCTAGTGCAG”: the binding signal was 25500 fluorescence intensity (a.u.). With “TTATTAATTCCATAATCAGAACTTTGATGTGATATAACCTCGGAGTCACCTAGTGCAG”, the binding signal was 9130 fluorescence intensity (a.u.). As for “TTGTTTGATTTGTTAGGGGTGGTAAGAGCAGCCTTGTATTCGGAGTCACCTAGTGCAG”, the figure is 21000 fluorescence intensity (a.u.). Under “GATGATTGACTTATTATGCTATAATAATATGCTGAATGAACGGAGTCACCTAGTGCAG” stands 40600 fluorescence intensity (a.u.); under “TTCAAATTAAGCTGCTTTAGATTATAATCTGAAGCTGGGCCGGAGTCACCTAGTGCAG”, 17800 fluorescence intensity (a.u.); under “CAACTGATTTTATCACGTTCTAAAATATGCCATCATCTTTCGGAGTCACCTAGTGCAG”, 12300 fluorescence intensity (a.u.). With “CTGTCAATCTGCATATATCTGTCTCTCTTACTCACTAACACGGAGTCACCTAGTGCAG”, the binding signal is 8750 fluorescence intensity (a.u.). As for “TATTGATTTAATGAAACTAATTTGGTATTATAAATATTACCGGAGTCACCTAGTGCAG”, the figure is 32200 fluorescence intensity (a.u.); as for “CTAGATTTATAATTAAATAAATTATTATAATATATAACTCCGGAGTCACCTAGTGCAG”, 42700 fluorescence intensity (a.u.); as for “TATATATATATATATATATATATACCCACGTGAGGACGTACGGAGTCACCTAGTGCAG”, 31500 fluorescence intensity (a.u.). For “CATCCTCATTAACGGCAGATTAATACTATTTAGTCCATCTCGGAGTCACCTAGTGCAG”, the binding signal was 3220 fluorescence intensity (a.u.). On to “GAGTTGATTTGCGTTGTCTCTCCGTCTCTTTCTTATTAATCGGAGTCACCTAGTGCAG”, for which the binding signal was 20800 fluorescence intensity (a.u.). Turning to “TTGATGATGTAACGTACGGTTGATTAATAATAAATTAGGTCGGAGTCACCTAGTGCAG”, the binding signal was 18400 fluorescence intensity (a.u.).

Consider “ATGTGATTATTTCGTCCTGCTGTAAACTTGGTGCAAGTGACGGAGTCACCTAGTGCAG”, for which the binding signal is 18600 fluorescence intensity (a.u.). Under “AAGAGATTGGAATCGGGCGTACCGGAGAACTTTGGAGATGCGGAGTCACCTAGTGCAG” stands 12100 fluorescence intensity (a.u.); under “TTTTCTTGATTAATTAAATATAAATTTGCATTTCATTTCACGGAGTCACCTAGTGCAG”, 16900 fluorescence intensity (a.u.); under “TTACCAAATTTCACTGTTAACAGCGGTGCGTGGGTATTGACGGAGTCACCTAGTGCAG”, 6390 fluorescence intensity (a.u.). Under “CTATATCTTGATGCTTTGTTGATTAGTACCATGGATTGGCCGGAGTCACCTAGTGCAG” stands 6900 fluorescence intensity (a.u.); under “TGGCTGCTGATTGCAACAGTGGTACTGACATTAGCAGCAGCGGAGTCACCTAGTGCAG”, 16300 fluorescence intensity (a.u.). For “TAATTAATAATTAATTAATTATGTGTTAATTGCTTGCTCCCGGAGTCACCTAGTGCAG”, the binding signal was 65500 fluorescence intensity (a.u.). Take “AATATTTATGTTAATTATATATAGCTAATTATGATAATAGCGGAGTCACCTAGTGCAG”: the binding signal is 18800 fluorescence intensity (a.u.). As for “TTCTGCTGCACCTAATTAATTAAATTTCCCCGCTATAATTCGGAGTCACCTAGTGCAG”, the figure is 11300 fluorescence intensity (a.u.); as for “GATTCAATGATGGATTTAATAAAACTAATTTGGTATTGCTCGGAGTCACCTAGTGCAG”, 18700 fluorescence intensity (a.u.). As for “ATAATTGAAAATTGATTAGAGTACCTTTTGATGAGATAGCCGGAGTCACCTAGTGCAG”, the figure is 57300 fluorescence intensity (a.u.). On to “ATAAATAGTAATTGACATTAAGAATGGGACCCACACTCTACGGAGTCACCTAGTGCAG”, for which the binding signal was 53000 fluorescence intensity (a.u.). As for “GTCTCGATATAATTATGAATTTTGAAATATATAAACCCATCGGAGTCACCTAGTGCAG”, the figure is 8250 fluorescence intensity (a.u.); as for “CTAATTGAATAATCAAAATTTTAATCTTTGGTCGATAATGCGGAGTCACCTAGTGCAG”, 63700 fluorescence intensity (a.u.); as for “AGCCTAATTAATCCATAATTAACATATGTTTACTGTAGCACGGAGTCACCTAGTGCAG”, 53000 fluorescence intensity (a.u.).

As for “TATAAAATTATAGATAATATAACATGTTTGCATGATGTTTCGGAGTCACCTAGTGCAG”, the binding signal was 5670 fluorescence intensity (a.u.). As for “CTTGCTGGTACCAATTAACATGGGTATGTTTAATTTGCTGCGGAGTCACCTAGTGCAG”, the figure is 3650 fluorescence intensity (a.u.).

Take “ACCAATTATAAACACAAGTTAATGGGCAAATGACATGGAACGGAGTCACCTAGTGCAG”: the binding signal was 11500 fluorescence intensity (a.u.). As to “TTTTATATTTTAATTAATTACATAATGTAAATATTTCTCACGGAGTCACCTAGTGCAG”, the binding signal was 17100 fluorescence intensity (a.u.).

As for “TGATTCAAATGATTGAAGCTTTCCAAAACCTATGAAATTCCGGAGTCACCTAGTGCAG”, the binding signal was 17700 fluorescence intensity (a.u.).

For the sequence “GTTAACGACCAAAATTGGTAGCATCGACACCTCCCTGGGCCGGAGTCACCTAGTGCAG”, the binding signal was 4240 fluorescence intensity (a.u.).

Consider “TAATAATTATAATTAATTACCGGAGTTACTTATTCTAAACCGGAGTCACCTAGTGCAG”, for which the binding signal was 60400 fluorescence intensity (a.u.). As for “ATGAAAGATTGATATGTTGACATGTTCACAGATGAACTTACGGAGTCACCTAGTGCAG”, the binding signal was 17200 fluorescence intensity (a.u.).

Regarding “ATTAATTATTTATTTCTTATATTACAGATTTTCAGTATATCGGAGTCACCTAGTGCAG”, the binding signal was 18600 fluorescence intensity (a.u.). As to “ATAATATATGATTAATTAAGTTTTAATTATTACAAACTTGCGGAGTCACCTAGTGCAG”, the binding signal is 37000 fluorescence intensity (a.u.).

Turning to “CTTGATTTATTGATTGATTAATAAAACATTTTATTTCCAACGGAGTCACCTAGTGCAG”, the binding signal is 56900 fluorescence intensity (a.u.). Under “TTCTGATTGATGTCAGGAGTGGCGTGCGTACCAGTGCTGTCGGAGTCACCTAGTGCAG” stands 58100 fluorescence intensity (a.u.); under “ATAACTAATATAATCGAACCTGCCTCACTTAATATGTGGCCGGAGTCACCTAGTGCAG”, 4830 fluorescence intensity (a.u.); under “AATAATTGAATATATTTTCATAATAAATTTGTCTTGGGTTCGGAGTCACCTAGTGCAG”, 44400 fluorescence intensity (a.u.).

Take “TTGTAAATTACCTGCAAGGAAGAATTAACCAAGATGTCTTCGGAGTCACCTAGTGCAG”: the binding signal was 5040 fluorescence intensity (a.u.). As for “ATGAAATCAAGGTTTTGCAAATTGAAATCCATGTTTTGGTCGGAGTCACCTAGTGCAG”, the figure is 8140 fluorescence intensity (a.u.); as for “ATTGATTTGATGAAACTAATTTAATATTATAAATATTATTCGGAGTCACCTAGTGCAG”, 26000 fluorescence intensity (a.u.); as for “CTCAAAAGTTTGGGTTGATCGATCATTTGCCTACCGAAACCGGAGTCACCTAGTGCAG”, 65500 fluorescence intensity (a.u.).

Take “TGATCTAATCAATGACAGCGACTTGGTTCCATGTTCTTCCCGGAGTCACCTAGTGCAG”: the binding signal was 12300 fluorescence intensity (a.u.). Regarding “TTGGGAAACGGAGGAAGTAATTAATTAGTCTTTGTGGAAACGGAGTCACCTAGTGCAG”, the binding signal was 3790 fluorescence intensity (a.u.). For the sequence “GTATGATTGGTTATGTAAAGTTTGTTTCTTGTTCTAGAGGCGGAGTCACCTAGTGCAG”, the binding signal was 58400 fluorescence intensity (a.u.). Turning to “TCATCGTGGTATTAATTATTTAATAATTATAAATATATTTCGGAGTCACCTAGTGCAG”, the binding signal was 10200 fluorescence intensity (a.u.).

Values taken from publication PMC7819943, “Rice protein-binding microarrays: a tool to detect cis-acting elements near promoter regions in rice”.
